Screens deposited in PubChem by National Center for Advancing Translational Sciences (NCATS).
D1 potentiator: Potentiators of Human D1 Dopamine Receptor: qHTS | potentiation, % at 10 µM | HEK293 TREx D1 cells, calcium flux, dopamine EC20 potentiation | 0.036% of 360,000 active; in the data active means potentiation above about 30%; further: 0% is about no effect
D3 ag: qHTS of D3 Dopamine Receptor Agonist: qHTS; AID 652048, 2013; D(3) dopamine receptor (Homo sapiens), P35462; D3R DiscoveRx beta-arrestin cells, luminescence, 90 min; 0.58% of 410,000 active; max activation, %; in the data active means max activation above about 30%; further: 0% is about no effect
Target sequence (P35462 whole entry, looked up): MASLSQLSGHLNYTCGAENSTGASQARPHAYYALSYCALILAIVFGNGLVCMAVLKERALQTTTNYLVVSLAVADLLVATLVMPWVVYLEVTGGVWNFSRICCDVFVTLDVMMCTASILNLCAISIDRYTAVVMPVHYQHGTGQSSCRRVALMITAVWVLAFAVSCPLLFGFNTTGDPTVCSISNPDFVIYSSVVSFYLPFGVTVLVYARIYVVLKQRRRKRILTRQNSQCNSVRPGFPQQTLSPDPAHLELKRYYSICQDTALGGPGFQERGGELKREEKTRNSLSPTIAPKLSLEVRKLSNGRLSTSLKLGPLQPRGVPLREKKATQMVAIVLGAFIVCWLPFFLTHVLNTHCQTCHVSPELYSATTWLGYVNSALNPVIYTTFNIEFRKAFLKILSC
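Agonist mode: compounds and dopamine controls were applied to plated cells for 90 min at 37 degrees C after an overnight attachment at 1500 cells/well. Luminescent read-out followed 30 - 60 minutes at room temperature with DiscoveRx detection reagent.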
D1 ag: Allosteric Agonists of the Human D1 Dopamine Receptor: qHTS; D(1A) dopamine receptor (Homo sapiens), P21728; HEK293 T-REx D1 cells, calcium flux, agonist mode; activation, % at 2 µM; 1% of 360,000 active; AID 504660, 2011; in the data active means activation above about 30%; further: 0% is about no effect
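Inducible HEK293 T-REx D1 cells, force-coupled to calcium signalling, were plated at 4000 cells/well with tetracycline and held overnight at 30 C. After no-wash calcium dye loading, compound-evoked calcium rise over 180 s flagged agonists.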
D3 antag: qHTS of D3 Dopamine Receptor Antagonist: qHTS; D(3) dopamine receptor (Homo sapiens), P35462; D3R cells, DiscoveRx beta-arrestin luminescence, antagonist mode; active compounds read low; max response, negative = inhibition, %; 2.5% of 360,000 active; AID 652054, 2013; in the data active means max response below about -50%; further: on the % scale 0 is the no-effect control and ±100 the full control effect
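Cells plated overnight at 1500 cells/well, then exposed to library compounds with dopamine controls for 90 minutes at 37 degrees C. DiscoveRx reagent added for 30–60 minutes at room temperature; luminescence read, quantitative HTS format.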
D1 antagonist: Antagonist of Human D 1 Dopamine Receptor: qHTS; D(1A) dopamine receptor (Homo sapiens), P21728; 3.2% of 360,000 active; HEK293 TREx D1 cells, calcium flux, dopamine EC80; active compounds read low; activity change, negative = inhibition, % at 10 µM; AID 504652, 2011; in the data active means activity change below about -30%; further: on the % scale 0 is the no-effect control and ±100 the full control effect
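Tetracycline-induced HEK293 T-REx cells with force-coupled D1 receptor were loaded with a no-wash calcium dye. Compound was added after a 10 s baseline and read kinetically for 180 s; EC80 dopamine was then added and calcium flux followed another 180 s.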
Numbers without * were called inactive; ! = not confirmed by another sample. A selection: hits, their analogues and other compounds. The true share with any hit is near 6.1%.

Screening OC(CNCC1COc2ccccc2O1)COc1ccccc1F (stereo unspecified) returned D1 potentiator 1.6, D3 ag 1.1, D1 ag 8.5, D3 antag -78.2* and D1 antagonist 4.9.
For Cc1cc(N2CCN(S(=O)(=O)c3ccc4c(c3)OCCO4)CC2)n2ncnc2n1 the results were D1 potentiator -4.2, D3 ag 10.0, D1 ag 10.1, D3 antag -11.7 and D1 antagonist -46.3*.
`Cc1cc(NC(=O)CSc2ccc3nnc(-c4ccccn4)n3n2)no1` gave D1 potentiator -10.9, D3 ag -2.2, D1 ag 3.0, D3 antag 2.6 and D1 antagonist -32.1*.
For Cc1nn(C(C)(C)C)c(OC(=O)c2c(F)cccc2F)c1Sc1ccccc1 the results were D1 potentiator 2.8, D3 ag 7.1, D1 ag 10.1 and D1 antagonist 3.7.
`O=c1oc(-c2ccccc2)nc2c1cnn2-c1ccccc1` gave D1 potentiator -0.6, D3 ag -13.6, D1 ag 4.7, D3 antag 8.0 and D1 antagonist -3.6.
For C(=C\c1ccccc1)/CN1CCN(C(c2ccnc3ccccc23)c2nnnn2C2CCCC2)CC1 (stereo unspecified) the results were D3 ag -9.9 and D3 antag -29.2.
For Cc1cc(CN2CCN(c3cccc(C)c3C)CC2)cs1 the results were D1 potentiator -8.5, D3 ag -33.5, D1 ag 13.4 and D1 antagonist 12.0.
`COc1cc(C(=O)Nc2cccc(OCc3cc(=O)n4c(C)csc4n3)c2)cc(OC)c1OC` gave D1 potentiator -0.5, D3 ag 7.3, D1 ag -0.8 and D1 antagonist -8.3.
O=C(CN1C(=O)C2(SCC(=O)N2c2cccc(Cl)c2)c2ccccc21)NCc1ccccc1 (stereo unspecified) was read as D1 potentiator 0.6, D3 ag -4.4, D1 ag 5.5 and D1 antagonist -5.7.
For Cc1nn(-c2ccccc2)c2sc(C(=O)Nc3cccc(Cl)c3)cc12 the results were D1 potentiator -1.6, D3 ag 3.9, D1 ag 8.6 and D1 antagonist -12.6.
For Cc1cc2nc(-c3ccc(OCc4ccccc4F)cc3)cc(C(F)(F)F)n2n1 the results were D1 potentiator -2.4, D3 ag 4.1, D1 ag -0.9 and D1 antagonist 4.5.
For COc1ccccc1N1CCN(c2cc(C)nc3nc(-c4ccc(Cl)cc4)nn23)CC1 the results were D1 potentiator -1.1, D3 ag 4.6, D1 ag 29.7 and D1 antagonist 2.4.
O=C(Nc1ccc(CN2CCCCC2)cc1)Nc1ccc(Br)cc1Cl was read as D1 potentiator -6.3, D3 ag -28.5, D1 ag 8.8, D3 antag -79.4* and D1 antagonist -4.9.
For O=C(NC(=S)Nc1ccc2cn[nH]c2c1)c1ccccc1 the results were D1 potentiator -3.6, D3 ag 1.3, D1 ag 9.6, D3 antag -5.6 and D1 antagonist -35.0*.
Screening CCC(C)(C)n1nnnc1CN(Cc1cccs1)Cc1cc2cc(OC)ccc2[nH]c1=O returned D1 potentiator -5.2, D3 ag 3.6, D1 ag 1.7, D3 antag 1.9 and D1 antagonist 0.9.
Screening CCOC(=O)N1CCC(NCCNC(=O)c2ccc(Cl)cc2)CC1 returned D1 potentiator -1.1, D3 ag -13.8, D1 ag 0.8, D3 antag -73.9* and D1 antagonist -1.4.
Screening CCN(Cc1ccccc1)S(=O)(=O)c1ccc(S(=O)(=O)N2CCN(CCC#N)CC2)cc1 returned D1 potentiator -5.2, D3 ag -3.0, D1 ag -0.8, D3 antag -17.1 and D1 antagonist -42.5*.
For COc1ccc(N2CCN(C(=O)c3cc4c(s3)CCCCC4)CC2)cc1 the results were D1 potentiator -11.2, D3 ag -10.9, D1 ag 1.4, D3 antag -1.5 and D1 antagonist -57.3*.
`O=C(Nc1cccc(Cl)c1Cl)c1cc2nc(-c3ccc4c(c3)OCO4)cc(C(F)(F)F)n2n1` gave D1 potentiator 0.2, D3 ag 2.8, D1 ag -0.9 and D1 antagonist 12.0.
